Compound activity deposited in PubChem BioAssay by Broad Institute.
Compounds with a hit are over-represented: about 2.5% of the library has one in this group of screens.
RAD52 anneal inh = RAD52 DNA annealing inhibitors, primary screen, biochemical, FRET, single point, set 2; DNA repair protein RAD52 homolog (Homo sapiens), P43351; recombinant RAD52 DNA annealing, FRET fluorescence; inhibition, % at 18.7 µM; actives 0.46% (n = 360,000);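 active means every replicate showing at least 50% inhibition; inconclusive means mean inhibition at least 50% but not in every replicate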
Casp6 inh = human caspase-6 inhibitors, primary screen, biochemical, VEID-R110 fluorescence, single point, set 2; P55212; purified caspase-6, Z-VEID-R110 cleavage fluorescence; inhibition, % at 12.5 µM; actives 0.53% (n = 350,000); AID 686996, 2013;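 active means mean inhibition across replicates at least about 35%, with every replicate also reaching that limit, limit read from the data; inconclusive means only one of the two criteria met; inactive means neither criterion met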
NSD2 inh = NSD2 histone methyltransferase inhibitors, primary screen, biochemical, AlphaScreen, single concentration, set 2; inhibition, % at 12.5 µM; Histone-lysine N-methyltransferase NSD2 (Homo sapiens), O96028; NSD2 peptide methylation, 120 min; actives 0.54% (n = 310,000); AID 743445, 2014; in the data active means inhibition above about 50%
MLL AF4-AF9 inh = inhibitors of AF4 peptide binding to AF9, primary screen, biochemical, AlphaScreen, biotin-AF4 peptide, FLAG-AF9, single point; Protein AF-9 (Homo sapiens), P42568; inhibition, % at 10 µM; actives 0.47% (n = 350,000);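 active means every replicate reaching a set inhibition limit, whatever the replicate mean, cut at about 25% in these data; inconclusive means mean inhibition reaches that limit but some replicates miss it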
Target sequence (P42568 whole entry, looked up): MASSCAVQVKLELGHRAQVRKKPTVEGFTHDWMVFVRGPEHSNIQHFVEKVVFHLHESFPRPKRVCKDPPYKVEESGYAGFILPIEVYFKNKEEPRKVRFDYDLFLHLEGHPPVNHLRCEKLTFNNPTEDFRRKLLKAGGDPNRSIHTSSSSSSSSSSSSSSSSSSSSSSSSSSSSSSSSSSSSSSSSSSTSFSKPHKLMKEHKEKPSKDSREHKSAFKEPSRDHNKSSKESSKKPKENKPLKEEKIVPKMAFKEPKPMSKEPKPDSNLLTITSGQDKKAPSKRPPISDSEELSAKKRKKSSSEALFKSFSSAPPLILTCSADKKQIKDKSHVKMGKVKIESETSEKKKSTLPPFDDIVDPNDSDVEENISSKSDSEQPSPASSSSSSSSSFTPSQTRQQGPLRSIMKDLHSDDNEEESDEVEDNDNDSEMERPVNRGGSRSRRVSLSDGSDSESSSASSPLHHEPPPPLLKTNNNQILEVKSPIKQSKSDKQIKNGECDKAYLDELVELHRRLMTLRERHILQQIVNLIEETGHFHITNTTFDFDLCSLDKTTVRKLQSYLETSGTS
Ecoli rRNA inh = reduced GFP signal of wild-type E. coli, primary screen, bacterial rRNA inhibitor project, GFP/RFP fluorescence, OD600, single point; E. coli WT GFP vs humanized-ribosome RFP mutants, 24 h; active compounds read low; DMSO median 0, no signal -100; GFP signal change (wild-type ribosome), % (concentration not given with the values); actives 1.6% (n = 350,000); AID 720706, 2013;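 active means significant combined selectivity score with lowered wild-type GFP, culture density cut under 30%, mutant RFP and density less affected; inactive means any of these conditions unmet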
AID977621 = growth inhibition of wild-type GFP E. coli, dose response, H69 mutant RFP, cherry-pick; shares compounds with Ecoli rRNA inh; E. coli wild-type GFP strain growth, fluorescence, 24 h; activity change, negative = inhibition at 50 µM; 1,900 tested, under 10 active; AID 977621, 2014;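 active means Wild-type ribosome reporter drop at least double the humanized mutant ribosome reporter drop, growth loss under a set limit; inconclusive means no clear call, values can overlap the other calls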;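 further: wild-type GFP and H69 mutant RFP strains grown together 50/50 in each well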
AID977628 = E. coli growth inhibition, wild-type GFP versus h24 humanized RFP strain, dose response, h24 mutant RFP vs wild-type GFP, cherry-pick; shares compounds with Ecoli rRNA inh; E. coli WT GFP strain growth, fluorescence, 24 h; activity change, negative = inhibition at 50 µM; 1,900 tested, under 10 active;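 active means compound lowering the normal-ribosome reporter at least twice as much as the humanized-ribosome reporter, growth loss under a set limit; inconclusive means no clear call, values can overlap the other calls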;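 further: wild-type GFP and h24 humanized RFP strains co-cultured 1 to 1 per well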
Of the large screens only hits and unclear results are named; the others gave an inactive call (follow-up assays come after a bar, where shown).

Cc1cc(C)n(C)c(=O)c1C#N	none
Cn1c(NC(=O)c2ccccc2F)cc(=O)n(C)c1=O	none (no result: NSD2 inh)
Cc1ccc(NC(=O)CCCN2C(=O)/C(=C/C=C/c3ccccc3)SC2=S)cc1	none (no result: RAD52 anneal inh, Casp6 inh, MLL AF4-AF9 inh, Ecoli rRNA inh)
C(=N\Nc1nc(-c2ccccc2)cs1)/c1ccco1	none (no result: RAD52 anneal inh, Casp6 inh, MLL AF4-AF9 inh, Ecoli rRNA inh)
O=C(CN1CCOCC1)N[C@@H]1CC[C@H](CCNC(=O)C2CCC2)O[C@@H]1CO	none (no result: NSD2 inh)
CN1C[C@H](O)COC[C@@H]2O[C@H](CC(=O)NC3CCCC3)CC[C@H]21	none (no result: NSD2 inh)
Cc1ccsc1C(=O)N1CCCC(C(=O)c2cc(F)ccc2F)C1 (centres undefined)	Ecoli rRNA inh -16 | AID977628 inconclusive
Cc1ccc(Cc2c(-c3ccc(C#N)cc3)nc3ccc(Br)cn23)cc1	Ecoli rRNA inh -28.4 (no result: NSD2 inh) | AID977621 inactive | AID977628 inactive
COC(=O)c1ccc(C(=O)Nc2ccc3nc(-c4ccncc4)[nH]c3c2)cc1	Ecoli rRNA inh -28 | AID977621 inactive | AID977628 inactive
C[C@@H]1CN([C@H](C)CO)S(=O)(=O)c2ccc(C#C[C@@H](C)O)cc2O[C@@H]1CN(C)C(=O)CC1CC1	none (no result: NSD2 inh)
Cc1nn(CC(=O)OCCOc2ccc(Br)cc2)c(C)c1[N+](=O)[O-]	Ecoli rRNA inh -25 | AID977621 inactive | AID977628 inconclusive
O=C1CCc2ccccc2O1	none (no result: NSD2 inh)
CCCC(=O)Nc1ccc2c(c1)OC[C@H](C)N(Cc1ccccc1)C[C@H](C)[C@H](OC)CN(C)C2=O	none (no result: NSD2 inh)
Cn1cc(CN2CCCC(C(=O)c3cccs3)C2)c(-c2cccc(Cl)c2)n1 (centres undefined)	Ecoli rRNA inh -25 | AID977621 inactive | AID977628 inactive
C[C@H](CO)N1C[C@H](C)[C@@H](CN(C)CC2CCOCC2)Oc2ncc(C#Cc3ccccc3)cc2C1=O	none (no result: NSD2 inh)
CCC(=O)Nc1nc2c(OC)ccc(OC)c2s1	Ecoli rRNA inh -21 (no result: NSD2 inh) | AID977621 inactive
O=C(Nc1ccc2nc(-c3ccccc3)[nH]c2c1)c1cccs1	Ecoli rRNA inh -32 | AID977621 inactive
O=C(Oc1cccc2c(O)cccc12)c1ccco1	none
CCC1CCc2sc(C(=O)O)cc2C1 (centres undefined)	none (no result: RAD52 anneal inh, Casp6 inh, MLL AF4-AF9 inh, Ecoli rRNA inh)
Cc1cc(C)n(CC(O)COc2ccc3ccccc3c2)n1 (centres undefined)	Ecoli rRNA inh -29 | AID977621 inactive
Cc1ccccc1Nc1c(-c2cccnc2)nc2ccc(Br)cn12	Ecoli rRNA inh -25 | AID977621 inactive | AID977628 inactive
CCn1c(-c2ccccc2Cl)nn(CC(=O)Nc2ccccc2OC)c1=S	Ecoli rRNA inh -20.9 (no result: MLL AF4-AF9 inh) | AID977621 inactive
COc1ccc(-c2csc(NC(=O)c3ccoc3C)n2)cc1	Ecoli rRNA inh -25.0 | AID977628 inactive
COc1ccc(Br)c(-c2nc(CS(=O)(=O)c3ccc(F)cc3)no2)c1	Ecoli rRNA inh -27 | AID977628 inactive
O=C1CCC2=C(CCCC2=O)N1	none
CC(C)Cc1nnc(NC(=O)c2ccc3c(=O)n4c(nc3c2)CCC4)s1	Ecoli rRNA inh -21 | AID977621 inactive | AID977628 inactive
COCC#Cc1cnc2c(c1)C(=O)N([C@H](C)CO)C[C@H](C)[C@@H](CN(C)C(C)=O)O2	none (no result: NSD2 inh)
Cc1noc(C)c1NC(=O)Nc1cccc2c1O[C@@H](CN(C)Cc1ccc(C(=O)Nc3ccccc3N)cc1)[C@@H](C)CN([C@@H](C)CO)C2=O	none (no result: NSD2 inh)
